From PubChem
GPR151 activ: activators of human GPR151 | 650,000 tested, 1% active | activation, % at 11.2 µM | PathHunter beta-arrestin GPR151 cells, luminescence | AID 1508602; in the data active means activation above about 4.9%
TEAD-YAP block: TEAD-YAP interaction inhibition | HEK-TIYL cells, TEAD-Gal4/YAP UAS-luciferase luminescence | 640,000 tested, 1.4% active | inhibition, % at 9.12 µM | AID 1259422; in the data active means inhibition above about 32%
FBW7 activator: activators of human E3 ligase FBW7; 650,000 tested, 0.13% active; AID 1259310; Q969H0; AlphaScreen FBW7–phospho-cyclin E peptide binding, activator screen; normalized activity (activation), % at 26.1 µM; in the data active means normalized activity above about 1.9%;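 further: purified mutant Fbw7 with reduced substrate affinity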
Target sequence (Q969H0 whole entry, looked up): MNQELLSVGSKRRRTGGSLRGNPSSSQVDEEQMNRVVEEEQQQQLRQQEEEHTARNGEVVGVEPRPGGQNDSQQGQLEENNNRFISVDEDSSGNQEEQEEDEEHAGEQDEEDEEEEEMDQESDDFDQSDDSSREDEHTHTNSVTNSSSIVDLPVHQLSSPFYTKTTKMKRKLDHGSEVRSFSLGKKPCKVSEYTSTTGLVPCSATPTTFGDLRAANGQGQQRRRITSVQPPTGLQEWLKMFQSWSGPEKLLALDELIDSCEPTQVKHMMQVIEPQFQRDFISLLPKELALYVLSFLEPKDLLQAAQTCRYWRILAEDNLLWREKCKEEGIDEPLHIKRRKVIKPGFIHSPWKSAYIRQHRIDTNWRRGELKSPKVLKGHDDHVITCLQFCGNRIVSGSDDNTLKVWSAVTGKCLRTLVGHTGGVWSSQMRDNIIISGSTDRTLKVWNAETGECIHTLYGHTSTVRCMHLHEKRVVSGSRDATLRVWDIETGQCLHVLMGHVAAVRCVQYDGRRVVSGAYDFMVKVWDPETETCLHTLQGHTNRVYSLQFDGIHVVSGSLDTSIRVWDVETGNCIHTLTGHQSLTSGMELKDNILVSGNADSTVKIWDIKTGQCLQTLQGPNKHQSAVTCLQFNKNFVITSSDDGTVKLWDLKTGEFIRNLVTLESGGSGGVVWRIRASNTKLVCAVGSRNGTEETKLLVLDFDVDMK
MITF primary: human MITF inhibition, primary screen; AlphaScreen MITF homodimerization, bead proximity signal; inhibition, % at 2.6 µM; 650,000 tested, 0.91% active; AID 1259374; in the data active means inhibition above about 50%
GPR151 conf act: confirmation of human GPR151 activators. shares compounds with GPR151 activ. GPR151 PathHunter beta-arrestin cells, luminescence, 90 min; % of EA-reagent control over plate median. activation, % at 11.2 µM. 6,700 tested, under 10 active;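 active means mean percent activation across replicates above the confirmation screen cutoff of 4.91%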
GPR119 ag: activates human GPR119 in a GPR151 counter-screen; shares compounds with GPR151 activ; GPR119 PathHunter beta-arrestin cells, luminescence, 90 min; 0 = compound-well median, 100 = enzyme-acceptor control; activation, % at 11.2 µM; 6,700 tested, 0.3% active;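 active means mean percent activation in the counterscreen above 29.09%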;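 further: counterscreen on off-target GPR119 to flag nonselective hits from the GPR151 activator screen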
Numbers stand for hits; – = inactive; · = no result shown. An excerpt weighted towards active compounds, which were near 3.5% of everything screened.

SMILES	GPR151 activ	TEAD-YAP block	FBW7 activator	MITF primary	GPR151 conf act	GPR119 ag
CC(C)COc1ccc(C(=O)N/C(=C/c2ccccc2)C(=O)NCCCC(=O)O)cc1	–	–	–	–	·	·
CCOC(=O)C1=C(C)NC2=C(C(=O)C(C(=O)OC)C(C)C2)C1c1cc2c(cc1[N+](=O)[O-])OCO2 (configuration not stated)	–	–	–	–	·	·
COc1ccccc1Nc1ncc2c(n1)CC(C)(C)CC2=O	–	–	–	–	·	·
COc1ccc(-n2nc3c(c2NC(=O)c2ccc(C)cc2)CS(=O)(=O)C3)cc1	5.4	–	–	–	–	–
Cn1nnnc1SCC(=O)Nc1ccc(-c2ccccc2)cc1	–	–	–	–	·	·
O=C1OC(c2cccc3ccccc23)=N/C1=C/c1c(F)cccc1Cl	–	–	–	–	·	·
CCOCCCNC(=O)c1cnn2c(C)c(Cc3ccccc3Br)c(C)nc12	6.0	–	–	–	–	–
Oc1ccc(Nc2nc3nonc3nc2Nc2ccccc2)cc1	–	–	–	–	·	·
O=C(CCn1cccn1)N1CCCC(c2nc(N3CCOCC3)ncc2-c2ccncc2)C1 (configuration not stated)	–	–	–	–	·	·
CCN1C(=O)CC(CC(=O)N(C)Cc2csc(C)n2)(c2ccccc2C)C1=O (configuration not stated)	–	–	–	–	·	·
COC(=O)c1cnn(C(=O)c2ccncc2)c1N	–	–	–	–	·	·
CCc1cc2[nH]c(C(=O)OC)cc2s1	5.0	–	–	–	–	–
CN(C)c1ccc(/C=C(\C#N)c2nc(-c3ccc(Br)cc3)cs2)cc1	–	–	–	–	·	·
CCN(CC)c1ncnc2sc(C(=O)N3CCC(C(N)=O)(N4CCCCC4)CC3)c(C)c12	–	–	–	–	·	·
COc1cccc(CN2CCN(Cc3cn(C)nc3C)CC2CCO)c1 (configuration not stated)	5.8	–	–	–	–	–
COc1ccc(Nc2nnc(Cc3ccccc3Cl)c(=O)[nH]2)c(OC)c1	6.4	–	–	–	–	–
CCOCCCNC(=O)c1ccc(OC(C)=O)cc1	6.8	–	–	–	–	–
O=C(c1cc2ccccc2oc1=O)N(Cc1ccc2c(c1)OCO2)CC1CCCO1 (configuration not stated)	7.3	–	–	–	–	–
Cn1c(=NC(=O)CS(=O)(=O)c2ccccc2)sc2ccccc21	5.0	–	–	–	–	–
COc1cccc(CNC(=O)c2cc3ccc(-c4ccncc4)nc3[nH]2)c1	5.2	–	–	–	–	–
COc1cc(-c2noc(C3CCCN(C(=O)c4ccc(F)cc4)C3)n2)cc(OC)c1OC (configuration not stated)	–	–	–	–	·	·
CC(NS(=O)(=O)c1ccc2c(c1)NC(=O)CC(=O)N2)c1ccccc1 (configuration not stated)	8.3	–	–	–	–	–
CCOc1ccc(C(=O)NC2CC(C)(C)NC(C)(C)C2)cc1OCC	12	–	–	–	–	–
CCC(C)NS(=O)(=O)c1ccc(-c2ccc(S(=O)(=O)NC(C)CC)cc2)cc1 (configuration not stated)	–	–	–	–	·	·
O=S(=O)(c1ccc(F)cc1)n1nc(C(F)(F)F)c2cnccc21	5.3	–	–	–	–	–
SMILES	GPR151 activ	TEAD-YAP block	FBW7 activator	MITF primary	GPR151 conf act	GPR119 ag
Cc1cc(C)c2cc(CN(CCCO)S(=O)(=O)c3ccccc3)c(=O)[nH]c2c1	–	–	–	–	·	·
CCOC(=O)c1sc2nccc3c2c1N=CN3c1ccccc1	5.3	–	–	–	–	–
O=C(NCC1CCCO1)c1cc(=O)[nH]c2ccc(Br)cc12 (configuration not stated)	6.7	–	–	–	–	–
Cc1cc(Nc2ccc(N3CCOCC3)cc2)nc(NCc2cccnc2)n1	5.4	–	–	–	–	–
CN(C)c1cccc(Nc2nc(Nc3ccc4c(c3)OCO4)c3ncn(-c4ccsc4)c3n2)c1	5.0	–	–	–	–	–
Cc1ccc2c(CSc3n[nH]c(N)n3)cc(=O)oc2c1C	11	–	–	–	–	–
CC(Nc1ncc(Br)cn1)c1ccccc1 (configuration not stated)	–	–	–	–	·	·
O=C(O)c1cc(C23CC4CC(CC(C4)C2)C3)ccc1O	14	–	–	–	–	–
CC(=O)NCc1nnc2n1CCN(C/C(Cl)=C/c1ccccc1)CC2	–	–	–	–	·	·
Cc1cc(C)n(CC(C)N2CCC(n3nccc3NC(=O)CCCc3ccccc3)CC2)n1 (configuration not stated)	7.2	–	–	–	–	–
Cc1sc2nc(C3CC3)nc(SCC(N)=O)c2c1C	6.8	–	–	–	–	–
CC(C)CCN1C(=O)CCc2cc(NC(=O)c3ccc4c(c3)OCO4)ccc21	5.3	–	–	–	–	–
NC(=O)c1nn2c(c1Br)NC(c1ccccc1)CC2C(F)(F)F (configuration not stated)	–	–	–	–	·	·
COCC(=O)N/N=C(\C)CC(=O)Nc1ccc2c(c1)OCCO2	–	–	–	–	·	·
Cc1cccc(NC(=O)CN(c2ccc(F)cc2)S(C)(=O)=O)c1C	–	–	–	–	·	·
CC1(C)Oc2ccc(C(=O)N3CCCCCC3)cc2N(CC(=O)NCc2ccccc2)C1=O	–	–	–	–	·	·
COc1ccccc1/C=N/NC(=O)c1ccccc1O	7.1	–	–	–	–	–
CC1=C(C)SC(=C(C#N)c2nnc(N3CCOCC3)n2-c2ccccc2)S1	5.4	–	–	–	–	–
C/C(=N\NC(=O)c1cccc([N+](=O)[O-])c1)c1cccs1	–	–	–	–	·	·
c1ccc(Nc2nc(Nc3ccccn3)nc3nc[nH]c23)cc1	–	–	–	–	·	·
CC(C)c1c(-c2ccccc2)[n+](=O)c2c(n1[O-])CCCCC2	5.2	–	–	–	–	–
Cc1ccc(-n2c(C)cc(C=C3C(=O)NC(=O)NC3=O)c2C)cc1	8.6	–	–	–	–	–
CN(C)CCN(Cc1ccccc1)Cc1ccc(O)cc1	–	–	–	–	·	·
CN(C)C(=O)CCc1nc(-c2ccc(Cl)cc2)no1	7.2	–	–	–	–	–
Cc1ccc(-n2ncc3c(Nc4ccc(C)c(C)c4)ncnc32)c(C)c1	–	–	–	–	·	·
O=C(Nc1ccc(Cl)cc1)/C(=C/c1cccc([N+](=O)[O-])c1)NC(=O)C1CCCCC1	6.2	–	–	–	–	–
CC1CN(Cc2ccco2)c2nc3c(c(=O)[nH]c(=O)n3C)n2C1 (configuration not stated)	–	–	–	–	·	·
OCc1ccccc1OCc1cccc2ccccc12	5.3	–	–	–	–	–
O=C(Cc1cccc2c(S(=O)O)cccc12)NC(c1ccccc1)c1ccccc1	6.8	–	–	–	–	–
FC(F)(F)c1ccc(Nc2nc(NC3CC3)c3ncn(-c4ccccc4)c3n2)cc1	–	–	–	–	·	·
